Source: PubChem BioAssay (NCI)
This is part of a sample that, as a whole, favours compounds with a hit. Of some 79,000 tested, about 15% had one in any assay. Unmarked numbers belong to inactive results. Rule as the data show it: active = growth inhibition above about 70%; inactive = the rest.

Assay: NCI Yeast Anticancer Drug Screen. Data for the rad50 strain (AID 155);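 also: 0% = growth of vehicle-only cultures of the same strain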
Settings: S. cerevisiae rad50 strain growth inhibition; at 50.0 µM; active compounds read high
In short: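 Relative growth inhibition (compound vs vehicle) was measured in yeast with a defined repair-gene alteration.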

Row | Compound | growth inhibition [%]
1 | NC(C(=O)O)c1ccc([N+](=O)[O-])cc1 (centres undefined) | -0.45
2 | CC(=O)OCC1OC(OC2=C(CC=C(C)C)C(=O)c3ccccc3C2=O)C(OC(C)=O)C(OC(C)=O)C1OC(C)=O (centres undefined) | -7.2
3 | O=C1N(C[P+](c2ccccc2)(c2ccccc2)c2ccccc2)CCCN1C[P+](c1ccccc1)(c1ccccc1)c1ccccc1 | 17.4
4 | CCCCC/C=N/Nc1nc(C)cc(=O)[nH]1 | 4.85
5 | Cc1ccc(Cl)cc1N1C(=O)CC(Sc2ccccc2N)C1=O (centres undefined) | 21.9
6 | CN1C(=O)CN2CCc3ccccc3C2c2cc(Cl)ccc21 (centres undefined) | 33.3
7 | O=C(O)c1ccnc(Br)c1 | -3.05
8 | O=C(CCl)Nc1ccc2c(c1)C(=O)c1ccc(NC(=O)CCl)cc1C2=O | 6.3
9 | CC(CC(=O)c1ccccc1)c1ccccc1 (centres undefined) | -7.9
10 | CCOC(=O)/C(C#N)=C/c1cccc(C)c1 | -19.4
11 | Cc1ccc(Cl)cc1NC(=O)N(C)CCO | 6.3
12 | N/N=C(/Cc1ccccc1)NNC(N)=S | 1.95
13 | COc1ccc(-c2cc(-c3cc(-c4ccc(OC)cc4)nc(N)n3)nc(N)n2)cc1 | -13
14 | CCCCC1C(=O)N(c2ccccc2)N(c2ccccc2)C1=O | -5.2
15 | CCCCOC(=O)c1ccc(C(C)C)cc1 | 8.85
16 | CC(C)OC(C(=O)O)c1ccccc1 (centres undefined) | -18.2
17 | Cc1ccc(C(=O)c2ccccc2)c(C)c1 | 8.65
18 | C[N+](C)=c1ccc2nc3c(cc(Nc4ccccc4)c4ccccc43)oc-2c1 | 20.1
19 | COc1ccccc1C1OC2=Nc3cc(C)c(C)cc3NC2C1=O (centres undefined) | 11.1

Row | Compound | growth inhibition [%]
20 | Cc1cc(C)cc(NCCC#N)c1 | 15.5
21 | CCC/C=C(/C(C)=O)C(=O)OCC | 18.9
22 | Nc1ccc(N=Nc2ccc(O)cc2)c(N)n1 | -15.7
23 | Cc1cccc(CO)c1 | 14.3
24 | Cc1cc(O)ccc1O | 31
25 | c1ncc2[nH]cnc2n1 | -14.6
26 | O=S(=O)(Cc1ccccc1)c1ccccc1 | 4.6
27 | CC1C(=O)c2ccccc2CC1C(=O)O (centres undefined) | -1.6
28 | CC(=O)OCCC(C)CCC=C(C)C (centres undefined) | 14.7
29 | N#CCCN(CCCN1CCOCC1)CN1C(=O)c2ccccc2C1=O | 5.8
30 | O=C(NCc1ccco1)Nc1c(Cl)cc(Cl)cc1Cl | -3.1
31 | CSC[C@H](NC(=O)COc1cccc2cnccc12)C(=O)NC(Cc1ccccc1)C(O)C(=O)N1CSC[C@H]1C(=O)NC(C)(C)C (some centres undefined) | -34.3
32 | O=C(O)c1ccccc1NCc1ccco1 | -14.7
33 | COC(=O)c1ccccc1Br | -1.7
34 | Oc1ccc(N=Nc2ccc(Br)cc2)c(O)c1 | 4.15
35 | CCOc1ccc(/C=N/N=C(N)N)cc1OCC | -31.4
36 | CCOc1ccc(I)cc1 | 10.9
37 | C=CC(O)CCC (centres undefined) | -8.4
38 | CC(=O)c1cc2c(cc1F)C(C)(C)CCC2(C)C | -23.2

Assay: NCI Yeast Anticancer Drug Screen. Data for the sgs1 mgt1 strain (AID 161);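 also: 0% = growth of cultures given vehicle only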
Settings: S. cerevisiae sgs1 mgt1 strain, at 50.0 µM, active compounds read high
In short: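 Percent growth inhibition was derived by comparing compound-exposed mutant yeast with vehicle-exposed cultures. The strain carries alterations in DNA damage repair.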

Row | Compound | growth inhibition [%]
39 | NC(C(=O)O)c1ccc([N+](=O)[O-])cc1 (centres undefined) | 8.8
40 | CC(=O)OCC1OC(OC2=C(CC=C(C)C)C(=O)c3ccccc3C2=O)C(OC(C)=O)C(OC(C)=O)C1OC(C)=O (centres undefined) | -17.4
41 | O=C1N(C[P+](c2ccccc2)(c2ccccc2)c2ccccc2)CCCN1C[P+](c1ccccc1)(c1ccccc1)c1ccccc1 | 3.55
42 | Cc1ccc(Cl)cc1N1C(=O)CC(Sc2ccccc2N)C1=O (centres undefined) | 28.4
43 | CN1C(=O)CN2CCc3ccccc3C2c2cc(Cl)ccc21 (centres undefined) | 47.6
44 | O=C(O)c1ccnc(Br)c1 | -31.1
45 | O=C(CCl)Nc1ccc2c(c1)C(=O)c1ccc(NC(=O)CCl)cc1C2=O | 4.15
46 | CC(CC(=O)c1ccccc1)c1ccccc1 (centres undefined) | -10.7
47 | CCOC(=O)/C(C#N)=C/c1cccc(C)c1 | -25.2
48 | Cc1ccc(Cl)cc1NC(=O)N(C)CCO | 9.9
49 | N/N=C(/Cc1ccccc1)NNC(N)=S | -26.6
50 | CCCCC1C(=O)N(c2ccccc2)N(c2ccccc2)C1=O | -2.65
51 | CCCCOC(=O)c1ccc(C(C)C)cc1 | 8.65
52 | Cc1ccc(C(=O)c2ccccc2)c(C)c1 | 0.6
53 | C[N+](C)=c1ccc2nc3c(cc(Nc4ccccc4)c4ccccc43)oc-2c1 | 30.1
54 | COc1ccccc1C1OC2=Nc3cc(C)c(C)cc3NC2C1=O (centres undefined) | -1.95
55 | Cc1cc(C)cc(NCCC#N)c1 | 18.4
56 | CCC/C=C(/C(C)=O)C(=O)OCC | -7

Row | Compound | growth inhibition [%]
57 | Nc1ccc(N=Nc2ccc(O)cc2)c(N)n1 | -16.7
58 | Cc1cccc(CO)c1 | -25.1
59 | Cc1cc(O)ccc1O | 7
60 | c1ncc2[nH]cnc2n1 | -11.6
61 | O=S(=O)(Cc1ccccc1)c1ccccc1 | 2.1
62 | CC1C(=O)c2ccccc2CC1C(=O)O (centres undefined) | 7.8
63 | CC(=O)OCCC(C)CCC=C(C)C (centres undefined) | -19.9
64 | N#CCCN(CCCN1CCOCC1)CN1C(=O)c2ccccc2C1=O | 35.5
65 | CC1(C)OC(=O)C(c2ccsc2)C(=O)O1 | -20.4
66 | O=C(NCc1ccco1)Nc1c(Cl)cc(Cl)cc1Cl | -2.85
67 | CSC[C@H](NC(=O)COc1cccc2cnccc12)C(=O)NC(Cc1ccccc1)C(O)C(=O)N1CSC[C@H]1C(=O)NC(C)(C)C (some centres undefined) | -28.9
68 | O=C(O)c1ccccc1NCc1ccco1 | 14
69 | COC(=O)c1ccccc1Br | 3.4
70 | Oc1ccc(N=Nc2ccc(Br)cc2)c(O)c1 | 30.2
71 | CCOc1ccc(/C=N/N=C(N)N)cc1OCC | -17.6
72 | CCOc1ccc(I)cc1 | -17.5
73 | C=CC(O)CCC (centres undefined) | -16.8
74 | CC(=O)c1cc2c(cc1F)C(C)(C)CCC2(C)C | -19.1
